From ChEMBL document CHEMBL3433997, “St. Jude Leishmania screening dataset” (2016)

What follows are compounds tested against Glucose transporter (Leishmania mexicana) (UniProt O61059) (assay: ST_JUDE_LEISH: Cytotoxicity at 2uM final concentration against transgenic Leishmania Mexicana promastigotes LmGT2 that are glucose transport deficient and complemented with the L. Mexicana glucose transporter 2. Activity is measured by DNA content using SYBR green in vitro).
Assay type: functional

Row | Structure (SMILES) | inhibition
1 | CC(C)(CNC(=O)C1CCN(Cc2ccc(Cl)cc2)CC1)c1nc(-c2ccc(Cl)c(O)c2)c(-c2ccncc2)[nH]1 | 9.13%
2 | Cc1ccc(C(=O)NCC2CCN(c3ccc(C(F)(F)F)cc3NC(=O)c3ccco3)CC2)cn1 | 3.12%
3 | CC(C)CCNCc1ccc(OCc2cccc(C(=O)Nc3ccccc3)c2)c(I)c1 | 1.47%
4 | N#Cc1ccc(-n2cc(C(=O)Nc3ccc4c(c3)CCN(C3CCC3)CC4)c(C(F)(F)F)n2)cc1 | 4.42%
5 | CCCC(C)NC(=O)[C@H]1CNCCN1C(=O)CCCc1ccccc1 (some centres undefined) | 3.67%
6 | O=C(/C=C/c1ccc(Cl)c(Cl)c1)NCCCCCN1CCC(NC(=O)Nc2cccc(Cl)c2F)CC1 | -9.82%
7 | COc1cc2nccc(Nc3cccc(Oc4ccccc4)c3)c2cc1OC | 9.3%
8 | COc1ccc2cc(C=NNc3nc4ccccc4[nH]3)c(Cl)nc2c1 | 1.79%
9 | O=C(NCCNc1ccnc(Nc2ccc(F)cc2)n1)Nc1ccc2c(c1)OCO2 | 0.6%
10 | Cc1cc(N2CCOCC2)nc(Nc2ccc(NC(=O)Nc3ccc(F)cc3)cc2)n1 | 1.66%
11 | Cc1ccc(NC(=S)N2CCCN(CCCCCNC(=O)/C=C/c3ccc(Cl)c(Cl)c3)CC2)cc1Cl | 0.36%
12 | Nc1nc(N)c2nc(C3CC=CCC3)c(N)nc2n1 (centres undefined) | -0.04%
13 | CC(C)CCn1c(Sc2ccc(C#N)c([N+](=O)[O-])c2)nnc1-c1cccc(Cl)c1 | 8.26%
14 | Nc1ccn([C@@H]2O[C@H](COC(c3ccccc3)(c3ccccc3)c3ccccc3)[C@@H](O)[C@@H]2O)c(=O)n1 | 4.4%
15 | COc1cccc2c(NCc3ccccc3)nc(NCCCN3CCCCC3C)nc12 (centres undefined) | 13.1%
16 | O=C(NC1CCC(N2CCC(c3nc4ccccc4s3)CC2)CC1)c1cc2ccccc2[nH]1 (centres undefined) | -1.51%
17 | CN1CCC(N2CCN(Cc3cccc(-c4ccc(-c5nc6cc(F)ccc6[nH]5)cc4)c3)CC2)CC1 | 2.66%
18 | Cc1cccc2nc(-c3ccc(-c4cccc(NC(=O)CN5CCN(C)CC5)c4)s3)[nH]c12 | 2.66%
19 | CCN(CC)CCN(Cc1ccc(-c2ccc(C(F)(F)F)cc2)cc1)C(=O)Cn1c(CCc2cc(F)c(F)c(F)c2)nc(=O)c2ccccc21 | 8.54%
20 | c1ccc(-c2cc(NCCCCNc3cc(-c4ccccc4)nc4ccccc34)c3ccccc3n2)cc1 | 6.81%

Row | Structure (SMILES) | inhibition
21 | COc1ccc2nccc([C@@H](O)CN3CCC(NCC(O)Cc4ccccc4)CC3)c2c1 (some centres undefined) | 1.51%
22 | O=c1c2sc(-c3ccc(Cl)cc3)cc2ncn1Cc1ccc(OCCN2CCCC2)c2ccccc12 | 1.85%
23 | COc1ccc(CNC(=O)c2cnc3cc(-c4c(C)noc4C)ccc3c2Nc2ccccc2C(C)(C)C)cc1 | 1.52%
24 | COc1cc2c(cc1OC)-c1cc(=Nc3c(C)cc(C)cc3C)n(C)c(=O)n1CC2 | 0.49%
25 | O=C(c1ccc(-c2ccc(-c3nc4cc(C(F)(F)F)ccc4[nH]3)s2)cc1)N1CCCCC1CN1CCC(O)C1 (centres undefined) | 2.98%
26 | COc1ccc(Br)cc1/C=C/C(=O)Nc1cccc(C2CCCN(C)C2)c1 (centres undefined) | 7.45%
27 | N#Cc1cccc(C(=O)Nc2ccc(-c3ccc(CN4CCCC4)cc3)cc2)c1 | 3.78%
28 | Cc1ccc(C(=O)Nc2cc(S(=O)(=O)N3CCCC3)ccc2OCC(F)(F)F)cc1 | 4.69%
29 | O=C(NCc1ccccc1)Nc1ccc(-c2ccc(-c3nc4cc(C(F)(F)F)ccc4[nH]3)cc2)cc1 | 0.55%
30 | Cn1ccc2c3c(N)nc(N)nc3ccc21 | 1.34%
31 | NC(=O)c1cccc(CN2Cc3ccccc3OC3(CCN(Cc4c[nH]c5cnccc45)CC3)C2)c1 | 0.09%
32 | CCc1ccccc1NC(=O)CN1CCN(c2ncnc3scc(-c4ccc(F)cc4)c23)CC1 | 2.87%
33 | Cn1nc(-c2ccc(Cl)cc2)c2cc(C(=O)NCCN3CCOCC3)sc21 | -0.52%
34 | CN1CCN(CCCCCCNc2c3ccccc3nc3ccccc23)CC1 | 10.9%
35 | CC(C)(C)C(=O)Nc1c(-c2cc(=O)oc3cc4c(cc23)CCC4)oc2ccccc12 | 5.42%
36 | CS(=O)(=O)N1CC2(CCN(CCC(NC(=O)NCc3ccccc3Cl)c3ccc(Cl)c(Cl)c3)CC2)c2ccccc21 (centres undefined) | 1.78%
37 | CN1CC[C@@H](Oc2cc(Nc3nc(-c4ccc(C#N)cc4)cs3)ccc2Cl)C1 | 4.06%
38 | c1ccc(CCNCc2ccc(-c3ccc(CNc4ccc5ncccc5c4)cc3)cc2)cc1 | 2.13%
39 | CN(C)c1ccc(-c2csc(C(=O)NC3CCCCN(CCC(C)(C)C)C3)c2)cc1 (centres undefined) | 0.68%
